Measurements published in PubChem BioAssay (Tox21).
Records with an inconclusive call do not appear. Activity calls are given as the source filed them. Unless noted, calls follow the shape of the dose curve; as a rule, active = well fitted curve in the direction sought with a large enough effect in the repeat runs; inconclusive = weak or mixed curves; inactive = no such curve, though single readings can be large; an effect the other way counts as inactive or inconclusive.

Key:
[1] = target: Progesterone receptor (Homo sapiens) (UniProt P06401); assay: qHTS assay to identify small molecule agonists of the progesterone receptor (PR) signaling pathway (AID 1346784; calls by dose curve; also: nearly all actives have a fitted effect of over 30% in size; also: potency is read from the fitted curve at half-maximal effect)
In short: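 Compounds were tested for PR agonism in HEK 293T cells bearing a beta-lactamase gene under UAS control. Treatment lasted 16 hr at 37C; signal came from fluorescence of a FRET substrate.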

[2] = target: Progesterone receptor (Homo sapiens) (UniProt P06401); assay: qHTS assay to identify small molecule antagonists of the progesterone receptor (PR) signaling pathway (AID 1346795; active = well fitted inhibition curve with a large enough effect in the signal ratio in the repeat runs, not every such curve was filed as active; the % refers to the signal ratio; also: potency is read from the fitted curve at half-maximal effect)
In short: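 In HEK293T cells bearing the PR-UAS-bla reporter, compound effects on promegestone-driven (1 nM) beta-lactamase expression are assessed after 16 hr using a fluorescent FRET substrate incubated 2 hr at room temperature.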

[3] = qHTS assay to identify small molecule antagonists of the progesterone receptor (PR) signaling pathway - cell viability counter screen (AID 1346798); also: series mostly up to about 92 µM; nearly all actives have a fitted effect of over 50% in size
In short: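 Following a 4 hr attachment, PR-UAS-bla HEK293T cells in charcoal-stripped FBS medium were exposed to compounds with R5020 for 16 hr; CellTiter-Glo was added and luminescence read after 30 min at room temperature.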

[4] = qHTS assay to identify small molecule antagonists of the TGF-beta/Smad signaling pathway - cell viability counter screen (AID 1346824); also: nearly all actives have a fitted effect of over 50% in size
In short: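 SBE-bla HEK 293T cells, incubated overnight, then compound plus 0.25 ng/mL TGF-beta1 (stock added) for 5 hr at 37 C. Viability was read in the same wells by CellTiter-Glo luminescence after 30 min at room temperature.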

[5] = qHTS assay to identify small molecule agonists of the TGF-beta/Smad signaling pathway - cell viability counter screen (AID 1346829); also: top concentration of the series differs between compounds; nearly all actives have a fitted effect of over 45% in size
In short: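 In parallel with the Smad reporter read, viability of HEK 293T cells stably carrying SBE-bla is quantified by ATP luminescence following 5 hr compound treatment.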

[6] = qHTS assay to identify small molecule agonists of the TGF-beta/Smad signaling pathway (AID 1346859; active = well fitted activation curve with a large enough effect in the signal ratio in the repeat runs, not every such curve was filed as active; the % refers to the signal ratio; also: series mostly up to about 77 µM)
In short: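 Each well held 4,000 SBE-bla HEK 293T cells incubated overnight before compound addition; 5 hr later the cleavable FRET substrate went on for 2 hr at room temperature, and fluorescence was read at two emissions.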

[7] = Human pregnane X receptor (PXR) small molecule agonists, qHTS cell viability counter screen (AID 1346977); also: nearly all actives have a fitted effect of over 50% in size; also: potency is read from the fitted curve at half-maximal effect
In short: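 Tox21 qHTS format; PXR-Luc HepG2, 2,000/well, charcoal-stripped FBS 5%. Cpd exposure 24hr. Read: CellTiter-Fluor fluorescence, multiplexed with luciferase.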

[8] = Caspase-3/7 induction in HepG2 cells by small molecules, qHTS assay (AID 1346978); also: nearly all actives have a fitted effect of over 15% in size
In short: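 Wild-type HepG2 cells, 2,000/well, settled 5 hr at 37 C and 5% CO2, then compound-treated for 17 hr; caspase-3/7 activity read by luminescent Caspase-Glo 3/7 after 30 min at room temperature.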

[9] = Caspase-3/7 induction in CHO-K1 cells by small molecules, qHTS cell viability counter screen (AID 1346979); also: nearly all actives have a fitted effect of over 35% in size; also: potency is read from the fitted curve at half-maximal effect
In short: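 CellTiter-Fluor viability check, qHTS format: wild-type CHO-K1, 16hr compound treatment, 1hr reagent incubation, fluorescence read.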

[10] = Caspase-3/7 induction in CHO-K1 cells by small molecules, qHTS assay (AID 1346980); also: nearly all actives have a fitted effect of over 15% in size
In short: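 Wild-type CHO-K1 cells exposed to compounds for 17hr at 37 C, 5% CO2. Caspase-3/7 activity then measured by Caspase-Glo 3/7 luminescence after 30min at room temperature.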

[11] = Caspase-3/7 induction in HepG2 cells by small molecules, qHTS cell viability counter screen (AID 1346981); also: series mostly up to about 92 µM; nearly all actives have a fitted effect of over 30% in size
In short: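 Wild-type HepG2 cells, 2,000/well, settled 5 hr at 37 C, 5% CO2 before compound addition. Viability read by CellTiter-Fluor fluorescence, reagent added after 16 hr compound exposure, then 1 hr at 37C, in the same wells as the caspase read.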

[12] = target: Nuclear receptor subfamily 1 group I member 2 (Rattus norvegicus) (UniProt Q9R1A7); assay: Rat pregnane X receptor (rPXR) activation by small molecules, qHTS assay (AID 1346983); details: rPXR luciferase reporter cells, One-Glo luminescence, 24 h; hits give high values; also: nearly all actives have a fitted effect of over 20% in size
In short: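 Cell-based rPXR activation assay: rPXR cells, 2,000 per well, rested 5hr at 37 C, then exposed to compounds in DMSO for 24 hr at 37 C. Luciferase activity read by One-Glo luminescence after 30 min at room temperature.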

[13] = qHTS assay to identify small molecule agonists of the progesterone receptor (PR) signaling pathway - cell viability counter screen (AID 1346799; calls by dose curve; also: nearly all actives have a fitted effect of over 45% in size)
In short: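 Here, 3,000 PR-UAS-bla HEK293T cells per well were treated with compounds for 16 hr after a 6 hr preincubation at 37C and 5% CO2; cell viability is the CellTiter-Glo luminescence signal.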

[14] = target: Thyrotropin-releasing hormone receptor (Homo sapiens) (UniProt P34981); assay: qHTS assay to identify small molecule antagonists of the thyrotropin-releasing hormone receptor (TRHR) signaling pathway (AID 1346877; active = well fitted inhibition curve with a large enough effect in the repeat runs, not every such curve was filed as active; also: series mostly up to about 51 µM)
In short: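 TRHR-expressing HEK293 cells loaded with calcium dye for 2 h at 37 C; compounds pre-incubated 5 min at room temperature before TRH challenge at 1 nM final. Intracellular calcium fluorescence read kinetically for 3 min; 15 concentrations in triplicate.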

[15] = target: Thyrotropin-releasing hormone receptor (Homo sapiens) (UniProt P34981); assay: qHTS assay to identify small molecule agonists of the thyrotropin-releasing hormone receptor (TRHR) signaling pathway (AID 1346891; calls by dose curve; also: series mostly up to about 58 µM)
In short: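 Screening of agonists relied on calcium signalling in HEK293 cells expressing human TRHR: dye loading 2 h at 37 °C preceded compound addition and a 3-min fluorescence time course.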

[16] = target: Nuclear receptor subfamily 1 group I member 2 (Homo sapiens) (UniProt O75469); assay: Human pregnane X receptor (PXR) small molecule agonists, qHTS assay (AID 1346982); also: nearly all actives have a fitted effect of over 35% in size; also: potency is read from the fitted curve at half-maximal effect
In short: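 PXR-Luc HepG2 reporter cells (CYP3A4-driven luciferase) in 5% charcoal-stripped FBS medium, plated 5 h before compound addition, then treated 24 h at 37C. Luciferase read by ONE-Glo luminescence after 30 min at room temperature.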

[17] = target: Cytochrome P450 2C19 (Homo sapiens) (UniProt P33261); assay: Cytochrome P450 Family 2 Subfamily C Member 19 (CYP2C19) small molecule antagonists: luciferase reporter qHTS assay (AID 1671197); also: nearly all actives have a fitted effect of over 65% in size; also: potency is read from the fitted curve at half-maximal effect; as to activity change, negative = inhibition: series mostly up to about 120 µM
In short: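 Compounds were tested on CYP2C19 activity via proluciferin conversion to luciferin. The 37C, 1 h reaction followed NADPH addition; detection reagent stopped it.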

[18] = target: Cytochrome P450 2D6 (Homo sapiens) (UniProt P10635); assay: Cytochrome P450 Family 2 Subfamily D Member 6 (CYP2D6) small molecule antagonists: luciferase reporter qHTS assay (AID 1671196); also: nearly all actives have a fitted effect of over 50% in size; also: potency is read from the fitted curve at half-maximal effect; as to activity change, negative = inhibition: series mostly up to about 120 µM
In short: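 Cell-free P450-Glo system: CYP2D6 with proluciferin substrate was pre-incubated with compound for 10 min, then reacted with NADPH regeneration for 1 h at room temperature. Luciferin product was detected after 20 min, and data were reported as relative luminescence units.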
% is scaled to controls: 0 for no effect and ±100 for the full control effect.

Sequence of Cytochrome P450 2C19 (Homo sapiens) (P33261 whole entry, looked up): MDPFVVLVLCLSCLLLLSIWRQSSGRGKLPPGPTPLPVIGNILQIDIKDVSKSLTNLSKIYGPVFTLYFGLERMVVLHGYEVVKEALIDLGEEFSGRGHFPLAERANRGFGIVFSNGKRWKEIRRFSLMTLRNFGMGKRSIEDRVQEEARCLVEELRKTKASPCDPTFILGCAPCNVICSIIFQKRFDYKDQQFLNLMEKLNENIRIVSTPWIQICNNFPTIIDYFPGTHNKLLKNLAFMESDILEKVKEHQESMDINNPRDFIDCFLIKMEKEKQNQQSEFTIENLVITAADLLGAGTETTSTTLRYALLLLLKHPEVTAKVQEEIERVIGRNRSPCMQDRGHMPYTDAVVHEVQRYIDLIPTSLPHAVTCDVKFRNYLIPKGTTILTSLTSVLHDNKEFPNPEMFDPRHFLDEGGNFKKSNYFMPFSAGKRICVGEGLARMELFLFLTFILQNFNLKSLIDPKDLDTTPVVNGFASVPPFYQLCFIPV
Sequence of Cytochrome P450 2D6 (Homo sapiens) (P10635 whole entry, looked up): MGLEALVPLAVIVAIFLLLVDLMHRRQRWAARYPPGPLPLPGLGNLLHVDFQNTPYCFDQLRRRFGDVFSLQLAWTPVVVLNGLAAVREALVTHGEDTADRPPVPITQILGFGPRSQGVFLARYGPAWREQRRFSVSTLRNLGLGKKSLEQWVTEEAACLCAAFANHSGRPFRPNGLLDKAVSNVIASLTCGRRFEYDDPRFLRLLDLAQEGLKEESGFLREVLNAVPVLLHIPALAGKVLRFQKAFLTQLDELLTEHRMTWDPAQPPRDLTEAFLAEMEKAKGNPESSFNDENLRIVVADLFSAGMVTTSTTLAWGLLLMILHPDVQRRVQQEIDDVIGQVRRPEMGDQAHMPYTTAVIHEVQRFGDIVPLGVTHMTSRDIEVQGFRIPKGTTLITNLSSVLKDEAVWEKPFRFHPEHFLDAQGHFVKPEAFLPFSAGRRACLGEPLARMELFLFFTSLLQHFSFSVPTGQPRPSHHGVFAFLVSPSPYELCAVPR
Sequence of Thyrotropin-releasing hormone receptor (Homo sapiens) (P34981 whole entry, looked up): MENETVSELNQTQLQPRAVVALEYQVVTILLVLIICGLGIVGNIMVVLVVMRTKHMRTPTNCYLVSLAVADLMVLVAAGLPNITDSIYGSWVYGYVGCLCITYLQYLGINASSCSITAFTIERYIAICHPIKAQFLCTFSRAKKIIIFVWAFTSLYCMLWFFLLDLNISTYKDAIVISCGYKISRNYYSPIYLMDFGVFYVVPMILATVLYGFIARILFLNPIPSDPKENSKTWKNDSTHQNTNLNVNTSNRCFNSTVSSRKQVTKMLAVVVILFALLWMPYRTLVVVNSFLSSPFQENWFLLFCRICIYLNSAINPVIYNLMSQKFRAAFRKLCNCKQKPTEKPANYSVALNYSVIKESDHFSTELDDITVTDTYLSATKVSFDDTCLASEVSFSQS
Sequence of Nuclear receptor subfamily 1 group I member 2 (Homo sapiens) (O75469 whole entry, looked up): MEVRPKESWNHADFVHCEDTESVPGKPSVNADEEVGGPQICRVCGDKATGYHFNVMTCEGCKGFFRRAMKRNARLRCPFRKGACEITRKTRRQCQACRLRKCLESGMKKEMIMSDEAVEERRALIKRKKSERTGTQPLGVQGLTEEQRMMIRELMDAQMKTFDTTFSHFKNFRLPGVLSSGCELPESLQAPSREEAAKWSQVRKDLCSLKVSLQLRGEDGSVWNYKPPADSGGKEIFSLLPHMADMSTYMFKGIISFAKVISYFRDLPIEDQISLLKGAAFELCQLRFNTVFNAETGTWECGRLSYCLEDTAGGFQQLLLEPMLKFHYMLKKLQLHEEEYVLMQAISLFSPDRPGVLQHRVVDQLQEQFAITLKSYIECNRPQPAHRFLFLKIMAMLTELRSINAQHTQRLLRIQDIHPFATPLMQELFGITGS
Sequence of Progesterone receptor (Homo sapiens) (P06401 whole entry, looked up): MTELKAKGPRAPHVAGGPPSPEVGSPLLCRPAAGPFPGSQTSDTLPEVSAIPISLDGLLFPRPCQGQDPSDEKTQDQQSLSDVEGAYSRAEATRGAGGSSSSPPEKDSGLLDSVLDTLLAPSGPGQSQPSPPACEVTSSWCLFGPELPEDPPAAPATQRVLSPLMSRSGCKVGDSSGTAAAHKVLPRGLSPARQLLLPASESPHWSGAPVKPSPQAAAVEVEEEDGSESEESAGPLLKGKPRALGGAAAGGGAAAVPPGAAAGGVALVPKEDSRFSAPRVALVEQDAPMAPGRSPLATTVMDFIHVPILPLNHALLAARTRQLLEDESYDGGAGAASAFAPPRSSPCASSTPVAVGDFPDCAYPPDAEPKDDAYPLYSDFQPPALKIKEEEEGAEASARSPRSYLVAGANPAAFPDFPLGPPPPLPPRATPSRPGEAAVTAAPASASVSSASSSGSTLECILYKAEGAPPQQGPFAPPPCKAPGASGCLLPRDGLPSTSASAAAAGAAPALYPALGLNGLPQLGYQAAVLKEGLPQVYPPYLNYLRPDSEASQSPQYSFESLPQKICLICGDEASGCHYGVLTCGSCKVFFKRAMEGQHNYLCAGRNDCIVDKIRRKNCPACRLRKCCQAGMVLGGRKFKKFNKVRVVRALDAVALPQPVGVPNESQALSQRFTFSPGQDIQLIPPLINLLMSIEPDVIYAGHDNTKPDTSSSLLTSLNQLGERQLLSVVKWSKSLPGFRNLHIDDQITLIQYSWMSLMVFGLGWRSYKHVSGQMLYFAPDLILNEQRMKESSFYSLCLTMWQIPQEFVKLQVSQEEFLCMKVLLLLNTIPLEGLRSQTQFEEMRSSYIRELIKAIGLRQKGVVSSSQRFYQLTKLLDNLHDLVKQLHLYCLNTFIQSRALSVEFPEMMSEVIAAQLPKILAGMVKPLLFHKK
Sequence of Nuclear receptor subfamily 1 group I member 2 (Rattus norvegicus) (Q9R1A7 whole entry, looked up): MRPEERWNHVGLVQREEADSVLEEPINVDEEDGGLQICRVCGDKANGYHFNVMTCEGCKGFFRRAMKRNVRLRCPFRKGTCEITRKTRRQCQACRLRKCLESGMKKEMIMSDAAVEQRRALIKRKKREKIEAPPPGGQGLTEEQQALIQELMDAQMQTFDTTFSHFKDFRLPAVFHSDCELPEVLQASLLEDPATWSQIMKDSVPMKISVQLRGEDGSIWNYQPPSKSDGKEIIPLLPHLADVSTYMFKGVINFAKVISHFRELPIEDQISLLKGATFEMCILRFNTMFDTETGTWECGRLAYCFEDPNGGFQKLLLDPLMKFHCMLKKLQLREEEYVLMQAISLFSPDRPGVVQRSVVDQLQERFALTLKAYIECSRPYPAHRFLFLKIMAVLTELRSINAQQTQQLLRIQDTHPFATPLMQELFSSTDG

O=C(O)CN(CCN(CC(=O)O)CC(=O)O)CC(=O)O
active: Potency [1] 0.0097 µM
inactive: activity change, negative = inhibition [2] 7.88% [at 3.27 µM] | activity change, negative = cytotoxicity [3] 3.78% [at 3.27 µM] | viability change, negative = cytotoxic [4] -0.549% [at 2.72 µM] | activity change, negative = cytotoxicity [5] 9.65% [at 2.72 µM] | activation [6] -0.839% [at 2.72 µM] | activity change, negative = cytotoxicity [7] 0.665% [at 3.27 µM] | caspase activation [8] -0.861% [at 3.27 µM] | activity change, negative = cytotoxicity [9] 5.31% [at 3.27 µM] | caspase-3/7 activation [10] -0.0599% [at 3.27 µM] | activity change, negative = cytotoxicity [11] -2.26% [at 3.27 µM] | max activation [12] -0.541%

CCCNCCC
inactive: Potency [1] | Potency [3] | Potency [13] | Potency [4] | Potency [5] | Potency [6] | Potency [14] | outcome [15] | Potency [7] | Potency [8] | Potency [9] | Potency [10] | Potency [11] | Potency [16] | Potency [17]

CC(C)(C)C1CCC(=O)CC1
inactive: Potency [1] | Potency [2] | Potency [13] | Potency [4] | Potency [5] | Potency [6] | Potency [14] | outcome [15] | Potency [7] | Potency [8] | Potency [9] | Potency [10] | Potency [11] | Potency [16] | Potency [18]
active: Potency [17] 7.96 µM

CC(C)=CCNc1ncnc2c1ncn2[C@@H]1O[C@H](CO)[C@@H](O)[C@H]1O
active: Potency [7] 13.3 µM | Potency [9] 11.9 µM | Potency [16] 9.44 µM
inactive: Potency [1] | Potency [2] | Potency [3] | Potency [6] | Potency [14] | outcome [15] | Potency [10] | Potency [18] | Potency [17]

OC1CCC(C2CCCCC2)CC1 (stereo unspecified)
active: Potency [18] 39.9 µM
inactive: Potency [1] | Potency [3] | Potency [13] | Potency [4] | Potency [5] | Potency [6] | Potency [14] | outcome [15] | Potency [7] | Potency [8] | Potency [9] | Potency [10] | Potency [11] | Potency [16]

Nc1nc(-c2ccccc2)cs1
active: Potency [16] 27.2 µM | Potency [18] 12.6 µM
inactive: Potency [1] | Potency [3] | Potency [13] | Potency [4] | Potency [5] | Potency [6] | Potency [14] | outcome [15] | Potency [7] | Potency [8] | Potency [9] | Potency [10] | Potency [11]

CCCCCCCC
inactive: Potency [1] | Potency [2] | Potency [13] | Potency [4] | Potency [5] | Potency [6] | Potency [14] | Potency [7] | Potency [8] | Potency [9] | Potency [10] | Potency [11] | Potency [16]

CCO[C@@H]1O[C@H](C(COCc2ccccc2)OCc2ccccc2)[C@H](OCc2ccccc2)[C@H]1O (stereo partly specified)
active: Potency [2] 26.6 µM | Potency [9] 29.8 µM | Potency [18] 38.9 µM | Potency [17] 4.9 µM
inactive: Potency [1] | Potency [13] | Potency [4] | Potency [5] | Potency [6] | Potency [14] | outcome [15] | Potency [8] | Potency [10]
